Source: PubChem BioAssay (several laboratories)
PABP polyA inh – PABP-poly(A) binding inhibition. P11940. PABP-poly(A) RNA binding, fluorescence polarization. inhibition, % at 35 µM. 1% of 290,000 active. AID 2014;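 further: calls also rest on retests at 20 µM and on dose response follow-up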
SUMO HTRF inh – blocks human SUMOylation mediated by UBC9. 0.36% of 290,000 active. inhibition, % at 35 µM. P63279. HTRF SUMOylation assay, SAE1/SAE2 + UBC9, in vitro; in the data active means inhibition above about 50%, passing the limit was not always enough; inconclusive means no clear call, values can overlap the other calls
Target sequence (P63279 whole entry, looked up): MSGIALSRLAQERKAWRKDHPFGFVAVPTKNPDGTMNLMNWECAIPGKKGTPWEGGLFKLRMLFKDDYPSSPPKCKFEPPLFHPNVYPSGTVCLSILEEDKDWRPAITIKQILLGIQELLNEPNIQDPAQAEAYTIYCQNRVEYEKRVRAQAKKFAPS
Efflux pump mplx – inhibitors of Candida antifungal efflux pumps expressed in yeast. S. cerevisiae Candida pump triplex, Nile Red efflux. inhibition, % at 10 µM. 0.44% of 330,000 active. AID 485275;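 active means plate passing quality check with inhibition over a set limit, or well fluorescence over plate mean plus 4 SD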;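 further: Nile Red retained in pooled yeast measured as flow cytometry median fluorescence; higher means more Nile Red kept so more efflux inhibition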
ALR H2O2 inh – human ALR oxidase inhibition via reduced H2O2 | P55789 | purified ALR, DTT oxidation, H2O2 HRP-luminol luminescence | inhibition, % (no concentration beside the values) | 3.8% of 290,000 active | AID 485317;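 active means mean replicate inhibition above about 79%, with every replicate also reaching it, limit read from the data; inconclusive means only one of the two criteria met; inactive means mean below limit and not every replicate reaching it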
Target sequence (P55789 whole entry, looked up): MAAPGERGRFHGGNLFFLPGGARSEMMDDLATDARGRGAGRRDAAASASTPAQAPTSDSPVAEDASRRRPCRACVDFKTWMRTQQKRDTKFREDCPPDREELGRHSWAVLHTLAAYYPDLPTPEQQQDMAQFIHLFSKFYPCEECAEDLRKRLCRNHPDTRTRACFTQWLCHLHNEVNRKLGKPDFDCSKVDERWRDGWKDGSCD
eIF4H FP inh – inhibitors of RNA binding by human eIF4H. Q15056. eIF4H fluorescence polarization binding assay. inhibition, % at 35 µM. 0.94% of 290,000 active;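 further: calls also rest on retests at 20 µM and on dose response follow-up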
MLLE-PAM2 inh – blocks PAM2 peptide binding to the PABP1 MLLE domain. GST-MLLE / FITC-PAM2 fluorescence polarization. inhibition, % at 20 µM. 0.36% of 360,000 active; in the data active means inhibition above about 35%, passing the limit was not always enough
Of the large screens only hits and unclear results are named; the others gave an inactive call. Shown are actives, neighbours in structure and some others; about 4.7% of the full set was active somewhere. Unless noted, how the calls were made is not given here.

CCCCOC(=O)Nc1ccc(N(C)C)cc1	ALR H2O2 inh 99
COc1cc(/C=C2\SC(=O)N(c3cccc(Cl)c3)C2=O)cc([N+](=O)[O-])c1O	SUMO HTRF inh 82, MLLE-PAM2 inh 85 (no result: PABP polyA inh, Efflux pump mplx, ALR H2O2 inh, eIF4H FP inh)
O=C(NCc1ccco1)c1ccc(Oc2ccccc2)cc1	ALR H2O2 inh 90
CCN(CC)S(=O)(=O)c1cccc(C(=O)N/N=C/c2cccc(O)c2O)c1	PABP polyA inh inconclusive, eIF4H FP inh inconclusive
COc1ccc(C(=O)c2ccc(Cl)c([N+](=O)[O-])c2)cc1	ALR H2O2 inh 96.7
Brc1ccc(-c2nn3c(-c4ccco4)nnc3s2)o1	PABP polyA inh 70.3, eIF4H FP inh 66.2
CCCS(=O)(=O)NC(=O)C1(C)CCN(C(=O)c2cccc(C)c2C)C1 (configuration not stated)	none (no result: PABP polyA inh, SUMO HTRF inh, Efflux pump mplx, ALR H2O2 inh, eIF4H FP inh)
C#Cc1ccc([C@@H]2C=C(C(=O)O)O[C@H](OCC)[C@H]2CCCO)cc1	none (no result: PABP polyA inh, SUMO HTRF inh, Efflux pump mplx, eIF4H FP inh)
CN(C)CCNCCCNc1c2ccccc2nc2cccc([N+](=O)[O-])c12	MLLE-PAM2 inh 52 (no result: PABP polyA inh, SUMO HTRF inh, Efflux pump mplx, ALR H2O2 inh, eIF4H FP inh)
COc1cc(/C=N/Nc2nc(N3CCCCC3)nc(N3CCCCC3)n2)ccc1OC(=O)c1ccco1	none (no result: MLLE-PAM2 inh)
CC(=O)c1ccc(N2CCN(Cc3nc4ccccc4[nH]3)CC2)cc1	none (no result: ALR H2O2 inh)
NC(=S)N=Nc1c(O)[nH]c2ccc(F)cc12	MLLE-PAM2 inh 48
CCCC(C(=O)O)n1c(O)c(C=C2N=c3ccccc3=N2)sc1=S (configuration not stated)	ALR H2O2 inh 89
CCN(CC)S(=O)(=O)c1ccc(N2CCCCC2)c(NC(=O)C2=COCCO2)c1	none (no result: PABP polyA inh, SUMO HTRF inh, eIF4H FP inh)
O=C1/C(=C/c2ccc3c(c2)OCO3)Oc2cc(OCC(=O)N3CCC[C@H]3C(=O)O)ccc21	none
COc1ccccc1/C=C/C=c1\sc2nc(=O)c(Cc3ccccc3)nn2c1=O	PABP polyA inh 41.1, eIF4H FP inh 65.3 (no result: SUMO HTRF inh)
N#C/C(=C\c1ccc(F)c(F)c1)C(=O)NC1CCCCC1	ALR H2O2 inh 97.8
O=C(N/N=C/c1ccccn1)c1ccc(NC(=O)c2cccc([N+](=O)[O-])c2)cc1	PABP polyA inh active, eIF4H FP inh 75 (no result: ALR H2O2 inh)
Cc1ccccc1-c1nc(CS(=O)CC(=O)NCCc2ccc(Cl)cc2)c(C)o1 (configuration not stated)	ALR H2O2 inh 98
COc1ccc(-n2nc3c(c2NC(=O)COc2ccccc2OC)CS(=O)(=O)C3)cc1	none (no result: PABP polyA inh, SUMO HTRF inh, Efflux pump mplx, ALR H2O2 inh, eIF4H FP inh)
Oc1cc(O)cc(-c2cc3ccc(O)cc3o2)c1	ALR H2O2 inh 99 (no result: PABP polyA inh, SUMO HTRF inh, eIF4H FP inh)
O=C(OCc1cc(=O)n2ccsc2n1)c1ccc(OC(F)F)cc1	none (no result: PABP polyA inh, SUMO HTRF inh, Efflux pump mplx, ALR H2O2 inh, eIF4H FP inh)
CC(C)(CO)N=Cc1c(O)[nH]c2ccccc12	ALR H2O2 inh 100
CC(C)NC(=O)CN1CCN(C(=O)c2ccc3oc(CCCc4ccccc4)nc3c2)CC1	none
COc1cc(OC)cc(C(=O)N2CCN(c3ccc(N4CCOCC4)nn3)CC2)c1	none (no result: PABP polyA inh, SUMO HTRF inh, eIF4H FP inh)
CCOc1cc(/C=N/Nc2ccccc2Cl)ccc1OCC(=O)O	ALR H2O2 inh 99.1
CC1CCN(C(=O)CSc2nncn2C)CC1	none
CC(=O)Nc1ccc(C(=S)NCC2(N(C)C)CCCCC2)cc1	PABP polyA inh 81, eIF4H FP inh active
CO/N=C\Cc1oc(=O)c(NC(=O)c2ccccc2)cc1C(=O)OC	PABP polyA inh 107.8, eIF4H FP inh 80.8
Cc1c(NC(=O)CN2CCN(c3ccc(O)cc3)CC2)c(=O)n(-c2ccccc2)n1C	ALR H2O2 inh 98.9
COC(=O)C1=NNC2(c3ccc(Cl)cc3)C(=O)N(c3ccccc3)C(=O)C12 (configuration not stated)	none (no result: ALR H2O2 inh)
Cc1ccc(C(=O)Nc2cccc(C(F)(F)F)c2)cc1NC(=O)c1csc(-c2ccncc2)n1	none
CCC(=O)/C=C1/Sc2ccc(OC)cc2N1CCO	MLLE-PAM2 inh 45
Cc1cc(C(F)(F)F)n(-c2nc(C(=O)O)cs2)n1	PABP polyA inh 73, eIF4H FP inh 1.5
CCOC(=O)C1=C(c2ccccc2)NC(=O)NC1c1ccc(OC)cc1 (configuration not stated)	none
CN(C)c1ccc(NC(=O)COC(=O)Cn2nnc3ccccc32)cc1	ALR H2O2 inh 99
O=C(CCc1ccccc1)NNC(=O)c1ccccc1Cl	none
O=C(CNc1cccc2ccccc12)N/N=C/c1ccc([N+](=O)[O-])o1	PABP polyA inh active, eIF4H FP inh 85
C=CC[C@@H]1C=C(C)C[C@H](C)C[C@H](OC)[C@H]2O[C@@](O)(C(=O)C(=O)N3CCCC[C@H]3C(=O)O[C@H](/C(C)=C/[C@@H]3CC[C@@H](O)[C@H](OC)C3)[C@H](C)[C@@H](O)CC1=O)[C@H](C)C[C@@H]2OC	Efflux pump mplx 1.1 (no result: PABP polyA inh, SUMO HTRF inh, eIF4H FP inh, MLLE-PAM2 inh)
N#Cc1ccc(CSC2=NCCN2)cc1	ALR H2O2 inh 98.8
COc1ccccc1N1CCN(S(=O)(=O)c2c(C)[nH]c(=O)[nH]c2=O)CC1	ALR H2O2 inh 97
Cc1ncc(C[n+]2csc(CCOC(=O)C34CC5CC(CC(C5)C3)C4)c2C)c(N)n1	none
CCOC(=O)C1CCCN(C(=O)c2ccccc2SCCOC)C1 (configuration not stated)	MLLE-PAM2 inh 40.3
CC(C)(C)CC(C)(C)Nc1c(-c2ccc(O)cc2)nc2cnccn12	ALR H2O2 inh 99.9 (no result: PABP polyA inh, SUMO HTRF inh, eIF4H FP inh)
Cc1nc2cc(F)ccc2n1C1CCN(C(=O)c2c(F)cccc2F)CC1	none
Cc1ccc(NC2CCCN(C(=O)c3ccc4[nH]ccc4c3)C2)cc1C (configuration not stated)	ALR H2O2 inh 88
CC(=O)Nc1ccc(N2CCN(C(=O)c3cccs3)CC2)cc1	none
CCCC(C)NC(=O)Cc1ccc(Br)cc1 (configuration not stated)	ALR H2O2 inh 95
Brc1ccc2nc(-c3ccncc3)c(NC3CCCC3)n2c1	none (no result: ALR H2O2 inh)
Cc1sc2ncnc(SCC#N)c2c1C	eIF4H FP inh 37
O=C1CC(c2ccco2)CC(O)=C1C=NCC1CCNCC1 (configuration not stated)	PABP polyA inh 52, eIF4H FP inh 94
Cc1cccc(NC(=O)CSc2ccc(-c3ccccn3)nn2)c1C	none
COC(=O)CSc1nnc(C)c(=O)[nH]1	none
Cc1cc(C)nc(NC(=S)NC(=O)c2ccccc2F)n1	none (no result: PABP polyA inh, SUMO HTRF inh, eIF4H FP inh)
CCn1c(-c2csc3c2CCCC3)n[nH]c1=S	ALR H2O2 inh 91
CC(C)c1nnc(NC(=O)c2sc3ccccc3c2Cl)s1	ALR H2O2 inh 98
Cc1ccc(S(=O)(=O)Nc2nnc(C3CCCCC3)s2)cc1	none
Cc1cccc(C(=O)Nc2sc3c(c2C(=O)O)CCC3)c1	none
CC(C)(C)S(=O)(=O)N1Cc2cc(=O)n(Cc3ccccc3)c(CCO)c2[C@H]1CCO	none (no result: PABP polyA inh, SUMO HTRF inh, Efflux pump mplx, ALR H2O2 inh, eIF4H FP inh)
COc1cc(-c2cc(=O)c3ccc(O)cc3o2)cc(OC)c1OC	MLLE-PAM2 inh 45.5 (no result: PABP polyA inh, SUMO HTRF inh, Efflux pump mplx, ALR H2O2 inh, eIF4H FP inh)
O=C(CCCN1C(=O)c2ccccc2C1=O)NCc1ccc(F)cc1	none
C=CCN(C(=O)CSc1nc2c(sc3ccccc32)c(=O)n1CCN(CC)CC)c1ccccc1	none (no result: ALR H2O2 inh)
Cc1cccc(CSc2nnc(-c3ccco3)o2)c1	none
Cc1cc2ccccc2n1CCNC(=O)c1cccs1	PABP polyA inh 63.7, eIF4H FP inh 41.7
